Assay outcomes from PubChem.
Most compounds without a hit are left out; they make up all but 19% or so of the library.
HT1080 IDH1KD tx – toxicity to HT-1080 IDH1 knockdown cells (counter line). AID 686971. 2% of 360,000 active. HT-1080 IDH1 knockdown viability, ATP luminescence, 48 h. Potency, µM (top dose mostly 46.1 µM), for inactives: top-dose activity, negative = toxicity, actives largely listed as cytotoxic;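 further: potency means the concentration at half of the fitted maximal effect; 0% = DMSO wells and -100% = cell-free medium wells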
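Knockdown cells (IDH1KD HT-1080) received compounds 2 h after plating at 750 cells/well and were kept 48 h at 37 °C in 5% FBS RPMI. A CellTiter-Glo luminescence read gave % activity for curve fitting.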
TDP1 cell CPT – DT40-hTDP1 cell growth loss with CPT; chicken DT40 Tdp1-/-;hTDP1 cells + 20 nM CPT, ATP luminescence, 48 h; Potency, µM (top dose mostly 46.2 µM), without a hit: top-dose activity change, negative = growth inhibition, hits mostly inhibitors; 12% of 420,000 active; further: potency means the concentration at half of the fitted maximal effect; nearly all actives have a fitted effect of over 55% in size
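Cell growth measured by CellTiter-Glo luminescence after a minimum 48 h, 37 C compound exposure with 20 nM CPT in Tdp1-knockout DT40 cells stably expressing hTDP1, seeded 400/well; qHTS titration format.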
IL1B secr inh – blocks inflammasome-driven IL-1 beta release; THP-1 LPS/ATP IL-1B secretion, AlphaLISA, 16 h; hits give low values; activity change, % at 57.5 µM; 4.7% of 360,000 active; AID 743279; in the data active means activity change below about -50%; inconclusive means mostly about -30% to -49%
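Secreted IL-1B measured by AlphaLISA bead assay after 16 h compound exposure of THP-1 cells; compounds (final up to 57.5 uM) added 1 h before LPS (250 ng/mL) and ATP (1.25 mM) stimulation; lower signal means less secretion.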
DT40 TDP1 no CPT – qHTS for Inhibitors of human tyrosyl-DNA phosphodiesterase 1 (TDP1): qHTS in cells in absence of CPT; DT40 Tdp1-/- hTDP1 cells, no CPT, ATP luminescence, 48 h; Potency, µM (titrated, usually from 46.2 µM), for inactives: at the highest dose activity change, negative = growth inhibition, actives largely listed as inhibitors; 15% of 420,000 active; AID 686978, 2013; further: potency means the concentration at half of the fitted maximal effect; nearly all actives have a fitted effect of over 55% in size
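Camptothecin absent (DMSO only). Human TDP1-complemented DT40 knockout cells, 400 cells/well, 37 °C for minimum 48 hr; ATP measured via CellTiter-Glo, 30 min dark incubation, luminescence.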
HT1080NT lethal – kills 2HG-producing HT-1080-NT fibrosarcoma cells. HT-1080-NT fibrosarcoma viability, CellTiter-Glo ATP luminescence, 48 h. Potency, µM (highest dose often 46.1 µM), inactives show at the top dose activity, negative = less viability, most hits filed as cytotoxic. 1.6% of 360,000 active. AID 686970;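 further: NT is the 2HG producing partner of a matched IDH1 knockdown line; potency means the concentration at half of the fitted maximal effect; 0% = DMSO-treated cells and -100% = media-only wells without cells; nearly all actives have a fitted effect of over 55% in size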
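Compounds were tested in concentration-response format on HT-1080-NT cells for 48 hours at 37 degrees C. Cell viability came from CellTiter-Glo luminescence; curves were classified by r2, response magnitude and activity.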
* hit, by the source's call; ? = inconclusive; · = not tested or not shown; [ ] = remark or other dose. Unless noted, the call rests on the fitted dose curve; in most records, active means well fitted curve in the direction sought with a large enough effect; inconclusive means small, poorly fitted or top-dose-only effect, or another doubt; inactive means no such curve, though single readings can be large; an effect the other way counts as inactive or inconclusive. Unless noted, on the % scale 0 is the no-effect control and ±100 the full control effect.

SMILES | HT1080 IDH1KD tx | TDP1 cell CPT | IL1B secr inh | DT40 TDP1 no CPT | HT1080NT lethal
COC(=O)C1CN(C(=O)COc2ccc(C)cc2)c2ccccc2O1 (stereo unspecified) | 16% | 6% | 46 | 3% | 7%
Cc1ccc(S(=O)(=O)NCC(=O)OC(C)C(=O)NCc2ccc3c(c2)OCO3)cc1 (stereo unspecified) | -3% | -7% | -23 | -16% | -1%
CC(=O)N/C(=C\c1ccc(Cl)cc1)C(=O)O | 12% | 20% | 40 | -9% | 6%
O=C(NCCCN1CCN(c2cccc(Cl)c2)CC1)c1cccc(N2CCCC2=O)c1 | -13% | ? | -10 | ? | -13%
Cc1cc(=O)oc2c(C)c(OCC(=O)N3CCN(c4cccc(Cl)c4)CC3)ccc12 | 2% | 21µM* | -23 | 23µM* | -17%
O=c1c2cnn(-c3ccc(F)cc3)c2ncn1Cc1ccccc1 | 7% | -26% | 7 | -1% | 18%
CNc1oc(-c2ccccc2F)nc1S(=O)(=O)c1ccc(C)cc1 | 2% | -3% | -7 | -18% | -1%
Cc1ccc(S(=O)(=O)N2CCCCC2)cc1C(=O)N1C(C)CCCC1C (stereo unspecified) | 11% | ? | 1 | 13µM* | 2%
COc1cc2nc(Nc3cccc(C)c3)nc(N)c2cc1OC | · | 12µM* | · | 3.3µM* | ·
O=C(COc1ccc2ccccc2c1)N1CCN(C(=O)c2ccc([N+](=O)[O-])cc2)CC1 | -4% | -29% | -14 | ? | -19%
Cc1ccc(-c2nc(CSCC(=O)NCCN3CCN(Cc4ccccc4)CC3)c(C)o2)cc1 | -11% | ? | -27 | 21µM* | -7%
COc1ccccc1C(=O)N(Cc1nc(-c2ccc(Cl)cc2)no1)C(C)C | -22% | 29µM* | 8 | 16µM* | -4%
Cc1ccc(-c2nnc(Nc3ccc(Br)cc3)c3ccccc23)cc1S(=O)(=O)N1CCCCC1 | · | -9% | · | ? | ·
O=C(Oc1ccccc1)N1CCN(C(=O)c2ccco2)CC1 | 29% | 10% | ? | 0% | 27%
Cn1c(=O)c2c(nc(NCc3ccco3)n2C/C=C/c2ccccc2)n(C)c1=O | -25% | 1.5µM* | -62* | 0.65µM* | -29%
O=C(c1ccc(F)cc1)N1c2ncnn2C2(CCCCC2)[C@@H]2CCCC[C@@H]21 | · | ? | · | 21µM* | ·
Cc1cccc(NC(=O)Cn2nnc(C(=O)NCc3cccs3)c2N)c1 | · | 3% | · | 0% | ·
O=C(N/N=C/c1c[nH]c2ccccc12)c1cc(Br)ccc1O | -29% | -19% | 24 | 6% | ?
Cc1cc2nc(Cl)c(Cl)nc2cc1C | 2% | -7% | -2 | 8% | 0%
CCSc1ncc(Cl)c(C(=O)Nc2ccc(S(=O)(=O)N3CCCCC3CC)cc2)n1 (stereo unspecified) | · | 10µM* | · | 6.5µM* | ·
COc1cccc(/C=N/NC(=O)c2ccccc2N(Cc2ccccc2)S(=O)(=O)c2ccccc2)c1OC | -9% | 23µM* | -5 | 18µM* | -2%
CC(C)Cc1ccc(-c2ccc3nccn3c2)cc1 | ? | ? | 7 | 18µM* | ?
Cc1ccc2nc(-c3ccccc3)c(Cc3cccc(F)c3)n2c1 | ? | ? | 22 | 21µM* | ?
Cc1ccc(NC(=O)c2ccc3c(c2)OCCO3)cc1S(=O)(=O)Nc1cccc(Cl)c1 | -11% | 16µM* | -57* | 21µM* | -6%
CC1=NOC2(C1)N(C)c1ccccc1C2(C)C (stereo unspecified) | -1% | -5% | 0 | -2% | 3%
SMILES | HT1080 IDH1KD tx | TDP1 cell CPT | IL1B secr inh | DT40 TDP1 no CPT | HT1080NT lethal
CCn1c(O)c(/C=C2\C=Nc3ccccc32)sc1=Nc1ccccc1 | 3% | 10µM* | 8 | 12µM* | 5%
COc1nc(OC)nc(N2CCC(NC(=O)C(Cc3cccc(OC)c3OC)NC(C)=O)CC2)n1 (stereo unspecified) | 5% | -5% | -18 | 4% | -2%
Cc1nc(CCNC(=O)Cc2ccc(F)cc2)cs1 | 11% | 7% | 1 | -6% | 11%
Clc1cccc(Nc2nc(N3CCOCC3)nc(N3CCOCC3)n2)c1 | 0% | ? | ? | ? | 5%
Cc1ccccc1C(=O)Nc1ccnn1C1CCN(C(C)Cc2ccccc2F)CC1 (stereo unspecified) | -22% | 23µM* | -7 | -54% | -14%
CCOCCn1ccc2c(OCC(=O)Nc3cccc(F)c3)cccc2c1=O | · | -29% | · | ? | ·
Cc1ccc(-c2cn3c(n2)sc2cc(C(=O)NCCCN4CCCCCC4)ccc23)cc1 | · | 1.6µM* | · | 1.6µM* | ·
Cc1ccc2c(cnn2C(=O)CCC(=O)NCc2ccccc2Cl)c1 | 7% | 0% | 14 | -2% | -11%
Cn1nc([N+](=O)[O-])c(C(C#N)c2nc3ccccc3n2C)c(Cl)c1=O (stereo unspecified) | -23% | ? | -8 | 23µM* | -27%
CCCNC(=O)c1onc(CSc2cccc(OC)c2)c1C(=O)NCCC | 12% | -23% | 8 | -23% | -1%
COc1cc(C2C(C(=O)OC(C)C)=C(C)N=C3SCCC(=O)N32)ccc1OCc1ccccc1 (stereo unspecified) | · | 13µM* | · | 29µM* | ·
CCCOC(=O)c1ccccc1 | · | 13% | · | 4% | ·
Cc1cc(N2CCOCC2)nc2ccc(NC(=O)C3CCC(C)CC3)cc12 (stereo unspecified) | -1% | ? | -12 | ? | -2%
O=C(Nc1ccc(N2CCCCCC2)cc1)c1cccc(S(=O)(=O)N2CCOCC2)c1 | ? | 7.3µM* | -3 | 4.1µM* | -14%
CCOC(=O)c1ccc(NS(=O)(=O)c2cc(-c3onc(C)c3C)ccc2C)cc1 | · | -23% | · | ? | ·
COc1ccc(-c2oc3ccc(-c4cc(OC)c(OC)c(OC)c4)cc3c2C(=O)c2ccc(OC)nc2)cc1 | 0% | ? | -4 | ? | 1%
COc1ccccc1OCC(=O)Nc1ccc(S(=O)(=O)N2CCCCCC2)cc1 | -7%[9.24 µM] | ? | -4 | ? | 5%
